Assay outcomes deposited in PubChem by Broad Institute.
Hits are enriched below; roughly 3.1% of the tested compounds scored in any of these assays.
esBAF inh: Bmi1 luciferase reporter increase in mESCs, primary screen, esBAF inhibitor project, mouse ES cells, Bmi1 luciferase knock-in, single point; reporter increase, % at 12.5 µM; 24 h; 100% = twice the neutral-well signal; 350,000 compounds, 2% hits; in the data active = activation above about 40%;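 also: 0% = median of the plate's neutral control wells and 100% = double that signal; a rise in the Bmi1 reporter signal indicates esBAF inhibition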
C2C12 statin: suppressors of statin myotoxicity in C2C12 myotubes, primary screen, cell-based, single point, plate reader. rescue of ATP level, % at 7.49 µM. C2C12 myotubes + simvastatin, ATP luminescence, 48 h; scaled: DMSO 0, geranylgeraniol control 100. 330,000 compounds, 0.78% hits;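 active = mean ATP rescue above about 67%, or every replicate alone reaching that limit, limit read from the data, passing the limit was not always enough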;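 also: myotubes were challenged with 10 µM simvastatin during compound exposure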
Wnt act: Wnt/beta-catenin pathway activators, primary screen, cell-based, plate reader, single point; activation, % at 9.35 µM; Wnt/beta-catenin reporter cell assay, activator; 300,000 compounds, 1.2% hits; in the data active = activation above about 30%, passing the limit was not always enough;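 also: 0% = neutral control wells and 100% = positive control wells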
MITF TRPM1 HTS: activators of MITF-driven TRPM1 promoter reporter, primary screen, cell-based, SK-MEL-5, luciferase, single point; SK-MEL-5 TRPM1-promoter luciferase, 24 h; % of positive control, neutral wells = 0; activation, % at 12.5 µM; 300,000 compounds, 0.75% hits; AID 588334, 2011;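 active = mean activation of at least 80% with every replicate also reaching 80%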;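 also: 0% = neutral control wells and 100% = parthenolide positive control wells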
Rtt109 HAT inh: inhibitors of C. albicans Rtt109/Vps75 HAT, primary screen, biochemical, ThioGlo CoA-SH fluorescence, plate reader. Histone acetyltransferase RTT109 (Candida albicans (strain SC5314 / ATCC MYA-2876)), …. purified Rtt109/Vps75, 4 h. inhibition, % at 34.9 µM. 330,000 compounds, 0.16% hits;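 active = inhibition of at least 50% in every replicate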
Target sequence (Q5AAJ8 whole entry, looked up): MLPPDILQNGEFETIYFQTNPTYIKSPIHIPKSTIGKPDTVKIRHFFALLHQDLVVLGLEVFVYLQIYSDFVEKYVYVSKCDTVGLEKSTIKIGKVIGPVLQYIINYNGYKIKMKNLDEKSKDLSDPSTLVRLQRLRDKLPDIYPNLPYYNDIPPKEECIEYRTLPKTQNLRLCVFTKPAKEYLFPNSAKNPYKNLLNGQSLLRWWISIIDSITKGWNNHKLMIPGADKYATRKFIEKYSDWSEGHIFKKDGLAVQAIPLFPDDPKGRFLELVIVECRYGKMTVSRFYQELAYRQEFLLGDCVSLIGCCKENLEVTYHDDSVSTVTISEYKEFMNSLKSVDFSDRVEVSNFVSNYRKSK
The depositor's hits bear a star.

Cc1ccc(N(C(=O)c2ccccn2)C2(C(=O)NC3CCCC3)CCCCC2)cc1 was read as esBAF inh 0.6, C2C12 statin 8.2, Wnt act 1.5, MITF TRPM1 HTS -4.4 and Rtt109 HAT inh -17.6.
Cc1ccc(/C(N)=N/OC(=O)CCc2ccccc2)cc1 was read as esBAF inh 59.6*, C2C12 statin -11.9, Wnt act 10.3, MITF TRPM1 HTS 49.7 and Rtt109 HAT inh -5.1.
`Cc1ccc(N2NC(C)(c3cccs3)NC2=S)cc1` (stereo not given) gave Wnt act 11.6, MITF TRPM1 HTS 92.3* and Rtt109 HAT inh 20.3.
For Cn1c(/C=C/c2ccc(Cl)cc2)nc2ccccc2c1=O the results were esBAF inh 68.7*, C2C12 statin -56.1, Wnt act 0.7 and Rtt109 HAT inh -5.0.
`c1ccc(Nc2nc3ccccc3n3nnnc23)cc1` gave esBAF inh 74.6*, C2C12 statin -13.5, Wnt act 12.6, MITF TRPM1 HTS 9.7 and Rtt109 HAT inh -6.3.
CCCc1ccc(-c2cc(C(=O)NCCc3ccc(S(N)(=O)=O)cc3)c3ccccc3n2)cc1 was read as esBAF inh 32.3, C2C12 statin 53.1, MITF TRPM1 HTS 105.7* and Rtt109 HAT inh -1.0.
For CCCC(=O)Nc1ccc2c(c1)OC[C@H](C)N(CCc1ccccc1)C[C@@H](C)[C@@H](OC)CN(C)C2=O the results were esBAF inh 0.5 and C2C12 statin 9.2.
`CCC(C)C(=O)Nc1ccc([N+](=O)[O-])cc1OC` (stereo not given) gave esBAF inh -0.2, C2C12 statin -1.3, Wnt act -0.5, MITF TRPM1 HTS 6.4 and Rtt109 HAT inh 0.4.
O=C(/C=C/c1ccc(Cl)cc1Cl)N1CCc2ccccc21 was read as Wnt act 48.5*, MITF TRPM1 HTS 65.2 and Rtt109 HAT inh 1.0.
Screening Cc1cc(Nc2ccccc2)nn1C(=O)c1ccccc1 returned esBAF inh -6.6, C2C12 statin 11.0, Wnt act 1.1, MITF TRPM1 HTS -0.9 and Rtt109 HAT inh 12.8.
Screening CC(=O)Nc1cccc(-c2csc(Nc3cc(C)ccn3)n2)c1 returned esBAF inh 48.5*, C2C12 statin 14.2, Wnt act 29.2, MITF TRPM1 HTS 36.1 and Rtt109 HAT inh 15.7.
Cc1cc2cc(C)c3nnc(SCC(=O)N4CCN(C(=O)c5ccco5)CC4)n3c2cc1C was read as Wnt act -3.4, MITF TRPM1 HTS -5.4 and Rtt109 HAT inh -1.2.
Screening CCOC(=O)C(=O)N(Nc1ccc(C)cc1)c1ccc(C)cc1 returned Wnt act 44.2*, MITF TRPM1 HTS 28.0 and Rtt109 HAT inh 7.7.
Cc1cccc(NC(=O)Oc2ccc(Cl)c3cccnc23)c1 was read as esBAF inh 51.1*, C2C12 statin 1.3 and Wnt act 29.3.
`CC1(C)Cc2nc3sc4c(=O)n(Cc5ccccc5)cnc4c3cc2CS1` gave Wnt act -0.8, MITF TRPM1 HTS 0.9 and Rtt109 HAT inh 9.2.
O=c1oc(-c2cccs2)nc2sc3c(c12)CCCCC3 was read as esBAF inh 43.0*, C2C12 statin -7.2, Wnt act -6.1, MITF TRPM1 HTS inconclusive and Rtt109 HAT inh 7.9.
For O=C(C[n+]1cccc(Br)c1)c1ccccc1 the results were esBAF inh -2.8, C2C12 statin -3.6, Wnt act 1.7, MITF TRPM1 HTS -7.6 and Rtt109 HAT inh 0.6.
CO[C@@H]1CN(C)C(=O)c2cc(NC(=O)NC(C)C)ccc2OC[C@H](C)N(Cc2cncnc2)C[C@@H]1C was read as esBAF inh 3.3 and C2C12 statin -0.3.
`CC(C)C[C@H]1CN=C(Nc2ccccc2)N1CCCCc1ccccc1` gave esBAF inh 0.7, C2C12 statin 104.6*, Wnt act -6.5, MITF TRPM1 HTS 18.1 and Rtt109 HAT inh 6.0.
For Cc1ccc(-n2nc3ccc(N)cc3n2)cc1Cl the results were esBAF inh -11.6, C2C12 statin 11.6, Wnt act 10.4, MITF TRPM1 HTS 19.3 and Rtt109 HAT inh -0.9.
Nc1cccc(C#Cc2ccc3c(=O)c4ccccc4oc3c2)c1 was read as esBAF inh 52.7*, C2C12 statin -25.2, Wnt act -2.2, MITF TRPM1 HTS 132.5* and Rtt109 HAT inh -2.3.
Cc1ccc(S(=O)(=O)N2C[C@H](O)COC[C@H]3O[C@@H](CC(=O)N[C@@H]4CCN(Cc5ccccc5)C4)CC[C@@H]32)cc1 was read as esBAF inh 0.8 and C2C12 statin -4.8.
For S=C(Nc1ccccc1)Nc1nc2ccccc2n1CCOc1ccc(Br)cc1 the results were esBAF inh -6.2, C2C12 statin 4.2, Wnt act -9.3, MITF TRPM1 HTS 3.5 and Rtt109 HAT inh -4.8.
`CC(C)(C)c1ccc(C(=O)Nc2cccc([N+](=O)[O-])c2)cc1` gave MITF TRPM1 HTS 87.8* and Rtt109 HAT inh 19.4.
For O=C(Nc1ccccc1F)c1ccc2ncsc2c1 the results were esBAF inh 56.5*, C2C12 statin 1.6, Wnt act 17.1, MITF TRPM1 HTS 64.0 and Rtt109 HAT inh -14.3.
For CCCN1C[C@H](C)[C@H](OC)CN(C)C(=O)c2cc(NS(=O)(=O)c3cn(C)cn3)ccc2OC[C@H]1C the results were esBAF inh -4.3 and C2C12 statin -0.7.
`CC1CCc2nc(NC(=O)c3ccc(N4C(=O)CCC4=O)cc3)sc2C1` (stereo not given) gave esBAF inh 16.1, C2C12 statin 13.2, Wnt act 1.8, MITF TRPM1 HTS 0.1 and Rtt109 HAT inh -31.6.
`Fc1ccc(-c2cc3nc4c(c(N5CCOCC5)n3n2)CCCC4)cc1` gave esBAF inh 53.5*, C2C12 statin -6.1, Wnt act 9.5, MITF TRPM1 HTS 29.4 and Rtt109 HAT inh 3.8.
Screening N#C[C@H]1[C@H](c2ccc(-c3ccc(F)cc3)cc2)[C@@H](CO)N1C(=O)Cc1ccccc1 returned esBAF inh 9.4 and C2C12 statin 69.7*.
CC(=O)Nc1ccc(/C=C/c2nc3ccccc3[nH]c2=O)cc1 was read as esBAF inh 20.3, C2C12 statin -2.4, Wnt act 8.0, MITF TRPM1 HTS 41.7 and Rtt109 HAT inh 3.1.
Screening C/C(=N/O)c1no[n+]([O-])c1/C(C)=N\O returned Wnt act 37.9* and Rtt109 HAT inh -8.2.
`Cc1cc(C)cc(OCCn2nnc3ccccc32)c1` gave esBAF inh 26.1, C2C12 statin 2.5, Wnt act 4.4, MITF TRPM1 HTS 88.4* and Rtt109 HAT inh -2.3.
CCCCN(C(=O)c1cc(OC)c(OC)c(OC)c1)C1=CC2CCC(C1)N2C (stereo not given) was read as esBAF inh 2.2, C2C12 statin -1.9, MITF TRPM1 HTS 0.2 and Rtt109 HAT inh 5.3.
`COc1ccc(-c2coc3c(C(=O)NCc4cccs4)cccc23)c(C)c1` gave esBAF inh -3.8, C2C12 statin 6.0 and Wnt act 1.6.
